Read-out in test [1]: Interleukin-1 alpha (IL1a), IL1A (gene 3552)
Nature of the test: BSK_KF3CT_IL1a: BioMAP Diversity Plus: KF3CT Assay for Interleukin-1 alpha (IL1a) Biomarker Activity (AID 2283070). The settings on record: primary human keratinocytes with fibroblasts; actives raise or lower the signal. A digest of the protocol:
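Primary skin co-culture (keratinocytes, foreskin fibroblasts), 24 h exposure; ELISA for IL-1a; bidirectional curve fit vs DMSO.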

Read-out in test [2]: TIMP metallopeptidase inhibitor 2 (TIMP2), TIMP2 (gene 7077)
Nature of the test: BSK_KF3CT_TIMP2: BioMAP Diversity Plus: KF3CT Assay for TIMP metallopeptidase inhibitor 2 (TIMP2) Biomarker Activity (AID 2283071). The settings on record: primary human keratinocytes with fibroblasts; actives raise or lower the signal. A digest of the protocol:
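ELISA readout of TIMP-2 in keratinocyte plus foreskin fibroblast co-cultures (human skin primary cells), 24 h post-dose. Gain or loss of signal fitted relative to DMSO.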

Read-out in test [3]: C-C motif chemokine 2 (Homo sapiens) (UniProt P13500)
Nature of the test: BSK_KF3CT_MCP1: BioMAP Diversity Plus: KF3CT Assay for Monocyte Chemoattractant Protein 1 (MCP1/CCL2) Biomarker Activity (AID 2283073). To be noted: primary human keratinocytes with fibroblasts; actives raise or lower the signal. A digest of the protocol:
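ELISA readout of MCP-1 after 24 h chemical dosing of a human skin primary co-culture of keratinocytes and foreskin fibroblasts. Activity was fitted in both directions against DMSO.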

Read-out in test [4]: Matrix Metallopeptidase 9 (MMP9), MMP9 (gene 4318)
Nature of the test: BSK_KF3CT_MMP9: BioMAP Diversity Plus: KF3CT Assay for Matrix Metallopeptidase 9 (MMP9) Biomarker Activity (AID 2283074). To be noted: primary human keratinocytes with fibroblasts; actives raise or lower the signal. A digest of the protocol:
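ELISA read-out of MMP-9 at 24 h post-dosing in a co-culture of human skin keratinocytes and foreskin fibroblasts. Gain or loss of signal was fitted in both directions against DMSO.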

Read-out in test [5]: urokinase plasminogen activator (uPA), PLAU (gene 5328)
Nature of the test: BSK_KF3CT_uPA: BioMAP Diversity Plus: KF3CT Assay for urokinase plasminogen activator (uPA) Biomarker Activity (AID 2283075). The settings on record: primary human keratinocytes with fibroblasts; actives raise or lower the signal. A digest of the protocol: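 Skin co-culture (keratinocytes + foreskin fibroblasts), human primary; 24 h post-dose; uPA by ELISA; gain/loss fit vs DMSO baseline.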

Read-out in test [6]: CD40, CD40 (gene 958)
Nature of the test: BSK_LPS_CD40: BioMAP Diversity Plus: LPS Assay for CD40 Biomarker Activity (AID 2283076). The settings on record: primary human HUVEC with PBMC; actives raise or lower the signal. Put shortly: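 Cells were dosed, incubated 24 h, then assayed for CD40 by ELISA. Gain or loss of signal was analysed relative to DMSO controls. The culture paired human umbilical vein endothelium with peripheral blood mononuclear cells.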

Read-out in test [7]: E-selectin (Homo sapiens) (UniProt P16581)
Nature of the test: BSK_LPS_Eselectin: BioMAP Diversity Plus: LPS Assay for Eselectin Biomarker Activity (AID 2283077). The settings on record: primary human HUVEC with PBMC; actives raise or lower the signal. Put shortly:
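Primary human vascular co-culture (endothelium plus PBMC) was dosed with chemical, then E-selectin quantified by ELISA at 24 h. Endpoint values derive from bidirectional curve fitting relative to DMSO.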

Read-out in test [8]: Interleukin-8 (IL8), CXCL8 (gene 3576)
Nature of the test: BSK_LPS_IL8: BioMAP Diversity Plus: LPS Assay for Interleukin-8 (IL8) Biomarker Activity (AID 2283078). The settings on record: primary human HUVEC with PBMC; actives raise or lower the signal. Put shortly: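 Readout is IL-8 by ELISA, taken 24 h after compounds were added to LPS-stimulated endothelial/PBMC co-cultures. Both increases and decreases relative to DMSO control were scored through bidirectional fitting.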

Test [9] in a line: BSK_LPS_SRB: Viability Assessment in the BioMAP Diversity Plus: LPS Assay (AID 2283079).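 Note: total protein by sulforhodamine B absorbance as a cytotoxicity measure; measured one day after compound addition.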 The settings on record: primary human HUVEC with PBMC. Put shortly: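 Readout is SRB absorbance at 560 nm (0.1% stain, TCA-fixed parallel cultures) as a total-protein cytotoxicity measure. Cells: primary human umbilical vein endothelium plus peripheral blood mononuclear cells, 24 h after chemical exposure; DMSO served as baseline.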

Read-out in test [10]: Interleukin-1 alpha (IL1a), IL1A (gene 3552)
Nature of the test: BSK_LPS_IL1a: BioMAP Diversity Plus: LPS Assay for Interleukin-1 alpha (IL1a) Biomarker Activity (AID 2283080). The settings on record: primary human HUVEC with PBMC; actives raise or lower the signal. A digest of the protocol:
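ELISA read-out of IL-1 alpha from a human primary vascular co-culture (endothelium plus PBMC) under LPS, sampled 24 hours post-dosing. Activity was fitted in both directions relative to DMSO controls.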

Read-out in test [11]: Monocyte Chemoattractant Protein-1 (MCP1), CCL2 (gene 6347)
Nature of the test: BSK_LPS_MCP1: BioMAP Diversity Plus: LPS Assay for Monocyte Chemoattractant Protein-1 (MCP1) Biomarker Activity (AID 2283081).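 For AC50: secreted MCP-1 protein quantified by ELISA in culture supernatant.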 The settings on record: primary human HUVEC with PBMC; actives raise or lower the signal. Put shortly:
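Human endothelial–PBMC co-cultures were dosed with chemical, then LPS-driven MCP-1 levels were quantified by ELISA at 24 h. Activity in either direction was fitted versus DMSO negative control.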

Test [12] is described as follows: BSK_LPS_PGE2: BioMAP Diversity Plus: LPS Assay for Prostaglandin E2 (PGE2) Biomarker Activity (AID 2283082).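 For AC50: secreted prostaglandin E2 measured by ELISA in LPS-stimulated co-culture.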 To be noted: primary human HUVEC with PBMC; actives raise or lower the signal. Put shortly:
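ELISA read-out of PGE2 from human umbilical vein endothelial cells co-cultured with peripheral blood mononuclear cells under LPS, 24 h post-dose. Gain or loss of signal scored relative to DMSO baseline.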

Read-out in test [13]: Tissue Factor, F3 (gene 2152)
Nature of the test: BSK_LPS_TissueFactor: BioMAP Diversity Plus: LPS Assay for Tissue Factor Biomarker Activity (AID 2283084). The settings on record: primary human HUVEC with PBMC; actives raise or lower the signal. A digest of the protocol:
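ELISA signal for cell-surface Tissue Factor (CD142) was read 24 h after compound dosing of an LPS-stimulated human endothelial–PBMC primary co-culture. Gain or loss of signal was scored relative to DMSO.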

Read-out in test [14]: Tumor necrosis factor (Homo sapiens) (UniProt P01375)
Nature of the test: BSK_LPS_TNFa: BioMAP Diversity Plus: LPS Assay for Tumour Necrosis Factor alpha (TNFa) Biomarker Activity (AID 2283085).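 Note: TNFa protein level quantified by ELISA in the co-culture.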 The settings on record: primary human HUVEC with PBMC; actives raise or lower the signal. A digest of the protocol: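 HUVEC/PBMC co-culture, LPS-stimulated; 24 h post-dose; TNFa by ELISA; gain or loss of signal fitted bidirectionally vs DMSO baseline.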

Read-out in test [15]: Vascular cell adhesion molecule 1 (VCAM1), VCAM1 (gene 7412)
Nature of the test: BSK_LPS_VCAM1: BioMAP Diversity Plus: LPS Assay for Vascular cell adhesion molecule 1 (VCAM1) Biomarker Activity (AID 2283086). The settings on record: primary human HUVEC with PBMC; actives raise or lower the signal. A digest of the protocol:
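ELISA read-out of VCAM-1 at 24 h post-dosing in an LPS-driven HUVEC/PBMC primary human co-culture; gain or loss of signal fitted bidirectionally against DMSO baseline. Cytotoxicity tracked in parallel cultures by SRB total-protein staining.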

Read-out in another test: CD38, CD38 (gene 952)
Nature of the test: BSK_SAg_CD38: BioMAP Diversity Plus: SAg Assay for CD38 Biomarker Activity (AID 2283087). To be noted: primary human HUVEC with PBMC; actives raise or lower the signal. A digest of the protocol: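 Measures CD38 on a human endothelial/PBMC co-culture driven by SEB and TSST-1, 24 h after compound exposure, using ELISA with fluorescence detection; DMSO defines baseline for bidirectional curve fitting.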

Read-out in test [16]: CD40, CD40 (gene 958)
Nature of the test: BSK_SAg_CD40: BioMAP Diversity Plus: SAg Assay for CD40 Biomarker Activity (AID 2283088). To be noted: primary human HUVEC with PBMC; actives raise or lower the signal. A digest of the protocol: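 Compounds were dosed onto a human primary endothelial–PBMC co-culture, and after 24 h CD40 was quantified by ELISA using a fluorescence signal. Activity in either direction was fitted relative to DMSO.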

Read-out in another test: CD69, CD69 (gene 969)
Nature of the test: BSK_SAg_CD69: BioMAP Diversity Plus: SAg Assay for CD69 Biomarker Activity (AID 2283089).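 For AC50: cell surface CD69 protein quantified by ELISA with fluorescence detection.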 To be noted: primary human HUVEC with PBMC; actives raise or lower the signal. Put shortly:
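Values derive from bidirectional fitting relative to DMSO vehicle. Cells: umbilical vein endothelium plus peripheral blood mononuclear cells, treated 24 h before fluorescent ELISA for CD69.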

The text below walks through data of PubChem BioAssay (EPA / NIEHS).

Several values for one entry are separate records, joined by “and”; a condition that tells them apart may be missing. Equal values may be shown once. Some compounds were tested as several samples or in several runs, with calls that do not always agree. Activity calls are given as the source filed them. Rule for the calls: active = hit-call score of the fitted dose curve at least 0.9, where 1 is the maximum; inactive = score below 0.9.

The term AC50 denotes the concentration giving half of the maximal activity seen.

Chain of E-selectin (Homo sapiens) (P16581 whole entry, looked up): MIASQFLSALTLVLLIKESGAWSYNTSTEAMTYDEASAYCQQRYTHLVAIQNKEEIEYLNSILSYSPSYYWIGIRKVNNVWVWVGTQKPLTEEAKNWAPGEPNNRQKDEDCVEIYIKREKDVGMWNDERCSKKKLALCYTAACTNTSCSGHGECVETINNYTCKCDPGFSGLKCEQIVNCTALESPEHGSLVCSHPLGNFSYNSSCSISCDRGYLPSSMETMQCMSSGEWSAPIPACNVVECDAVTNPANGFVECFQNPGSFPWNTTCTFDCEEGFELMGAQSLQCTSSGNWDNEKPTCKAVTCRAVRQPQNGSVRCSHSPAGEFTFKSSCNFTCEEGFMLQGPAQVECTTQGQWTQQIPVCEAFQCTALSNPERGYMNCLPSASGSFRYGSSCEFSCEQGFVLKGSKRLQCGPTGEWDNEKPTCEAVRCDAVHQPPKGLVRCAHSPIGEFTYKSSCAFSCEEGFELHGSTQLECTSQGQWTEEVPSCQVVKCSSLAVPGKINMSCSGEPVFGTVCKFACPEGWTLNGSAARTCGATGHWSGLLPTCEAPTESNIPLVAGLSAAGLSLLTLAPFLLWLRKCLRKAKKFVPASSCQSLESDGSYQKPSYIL
Chain of Tumor necrosis factor (Homo sapiens) (P01375 whole entry, looked up): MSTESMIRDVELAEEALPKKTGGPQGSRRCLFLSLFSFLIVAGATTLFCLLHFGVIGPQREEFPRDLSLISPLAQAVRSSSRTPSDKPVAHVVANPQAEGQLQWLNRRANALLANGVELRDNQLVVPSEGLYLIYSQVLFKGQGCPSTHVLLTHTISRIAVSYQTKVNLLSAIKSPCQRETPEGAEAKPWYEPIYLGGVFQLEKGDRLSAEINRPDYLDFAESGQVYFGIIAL

For `C=CC(=O)OCC(F)(F)C(F)F`, the result in test [1], in test [2], in test [3], in test [4], in test [5] and in [9] was inactive. Moreover, the outcome in test [11] and in [13] was inactive. Besides, the AC50 with CD40, CD40 (gene 958) [6] is 24 µM (active) and 19.9 µM (active); in [7] it was 45.9 µM (active) and 47.4 µM (active); in test [8] it was 49 µM (active) and 30 µM (active); in test [10], 40 µM (active) and 35.4 µM (active); in test [11], 20.8 µM (active); in test [12] it was 39.4 µM (active) and 31.6 µM (active). Besides, the AC50 in [14] was 54.6 µM (active) and 54 µM (active); in test [15] it was 38 µM (active) and 24.3 µM (active); in the test with CD38, CD38 (gene 952) it was 24.2 µM (active) and 36.9 µM (active); with CD40, CD40 (gene 958) [16] it was 37.2 µM (active) and 35.3 µM (active); in the test with CD69, CD69 (gene 969), 38.5 µM (active) and 30 µM (active).

In the case of `O=C(O)C(F)(F)OC(F)(F)C(F)(F)OC(F)(F)C(=O)O`, the outcome was “inactive” in [1]; “inactive” in test [2]; “inactive” in test [3]; “inactive” in test [4]; “inactive” in test [5]; “inactive” in the test with CD40, CD40 (gene 958) [6]. In addition, the result in test [8], in test [9], in [10], in test [11], in test [12] and in test [13] was inactive. Further, the outcome in test [15] is “inactive”; with CD38, CD38 (gene 952), “inactive”; in the test with CD40, CD40 (gene 958) [16], “inactive”; with CD69, CD69 (gene 969), “inactive”.

On to `O=C(O)C(F)(F)C(F)(F)C(=O)O`, for which the outcome in test [1] is “inactive”; in test [2], “inactive”; in [3], “inactive”; in test [4], “inactive”; in [5] it was “inactive”; with CD40, CD40 (gene 958) [6] it was “inactive”. In addition, the result in test [7], in test [8], in [9], in [10], in test [11] and in [12] was inactive. Moreover, the outcome was “inactive” in [13]; “inactive” in test [15]; “inactive” with CD38, CD38 (gene 952); “inactive” with CD40, CD40 (gene 958) [16]; “inactive” with CD69, CD69 (gene 969).
